Target: Solute carrier family 2, facilitated glucose transporter member 1 (Homo sapiens) (UniProt P11166)
Test: ST_JUDE_LEISH: Cytotoxicity at 2uM final concentration against transgenic Leishmania Mexicana promastigotes LmGLUT1 that are glucose transport deficient and complemented with the human glucose transporter GLUT1. Activity is measured by DNA content using SYBR green in vitro
Format: functional

Solute carrier family 2, facilitated glucose transporter member 1 (Homo sapiens), sequence (P11166 whole entry): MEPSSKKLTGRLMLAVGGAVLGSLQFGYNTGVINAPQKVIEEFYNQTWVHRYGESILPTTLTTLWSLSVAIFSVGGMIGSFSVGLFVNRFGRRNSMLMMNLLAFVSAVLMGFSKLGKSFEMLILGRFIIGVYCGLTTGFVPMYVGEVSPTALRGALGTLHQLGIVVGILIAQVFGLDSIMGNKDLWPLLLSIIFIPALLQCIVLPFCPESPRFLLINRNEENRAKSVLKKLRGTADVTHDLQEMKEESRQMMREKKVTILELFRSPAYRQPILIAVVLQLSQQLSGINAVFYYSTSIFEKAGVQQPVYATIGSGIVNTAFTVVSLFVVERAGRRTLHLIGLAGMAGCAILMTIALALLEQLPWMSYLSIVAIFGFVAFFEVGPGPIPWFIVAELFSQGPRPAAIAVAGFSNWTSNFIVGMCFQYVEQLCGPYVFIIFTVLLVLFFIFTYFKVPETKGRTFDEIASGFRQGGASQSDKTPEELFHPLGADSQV

| Compound | inhibition |
| --- | --- |
| CC(Cc1ccc(NC(=O)c2ccc(NCCc3ccccc3)cc2)cc1)NCCc1cccc(Cl)c1 (configuration not stated) | -0.04% |
| NCC1CCCN1Cc1ccc(-c2cccc(-c3nc4cc(C(F)(F)F)ccc4[nH]3)c2)cc1 (configuration not stated) | 1.03% |
| CCOc1ccc(-c2nonc2NC(=O)c2cccs2)cc1OCC | -0.24% |
| OC(CNCCc1ccccc1)Cn1c2ccc(Cl)cc2c2cc(Cl)ccc21 (configuration not stated) | -1.53% |
| CCn1cnc2c(Nc3cccc([N+](=O)[O-])c3)nc(N3CCC(N4CCCCC4)CC3)nc21 | 0.93% |
| CCNc1nc(OCC(F)(F)F)nc(N(c2ccccc2)c2ccccc2)n1 | 0.4% |
| N#Cc1cccc(Nc2ncc3c(-c4cccc(NC(=O)Cc5cccc(Cl)c5)c4)c[nH]c3n2)c1 | 3.15% |
| COc1cc(Nc2ccnc3cc(-c4ccncc4)ccc23)cc(OC)c1OC | 11.4% |

Target: Hexose transporter 1 (Plasmodium falciparum) (UniProt O97467)
Test: ST_JUDE_LEISH: Cytotoxicity at 2uM final concentration against transgenic Leishmania Mexicana promastigotes LmPfHT that are glucose transport deficient and complemented with the Plasmodium falciparum hexose transporter. Activity is measured by DNA content using SYBR green in vitro
Format: functional

| Compound | inhibition |
| --- | --- |
| O=C(N[C@H]1CCN(Cc2ccc(OC3CCN(Cc4ccccc4)CC3)c(Br)c2)C1)c1ccc(Cl)c(Cl)c1 | 2.97% |
| CCOC(=O)c1ccc(NC(=O)NCCCC2CCCN(CCCCCNC(=O)/C=C/c3ccc(Cl)c(Cl)c3)C2)cc1 (configuration not stated) | 1.66% |
| COc1cc2c(cc1C(F)(F)F)N(C(=O)Nc1cc(F)cc(-c3cccnn3)c1)CC2 | -2.17% |
| CCCc1cc(NCC)nc(Nc2ccc(F)cc2)n1 | 6.64% |
| COc1ccc2nc3cc(Cl)ccc3c(NCCCCN)c2c1 | 1.49% |
| COc1ccc2c(=NN=CC=Cc3ccccc3)cc(C)[nH]c2c1 | 4.29% |
| CC(=O)Nc1ccc(S(=O)(=O)N2CCN(c3nc(NC4CCCC4)c4ccccc4n3)CC2)cc1 | 3.35% |
| C=CCOC(=O)N1CCC(CNCc2cccc(-c3ccc(-c4nc5cccc(C)c5[nH]4)s3)c2)C1 (configuration not stated) | -0.37% |
| CN1CCC(NCc2cccc(-c3cccc(-c4nc5cc(C(F)(F)F)ccc5[nH]4)c3)c2)CC1 | 0.79% |
| Cc1c(C)c2c(c(C)c1O)CC[C@@](C)(C(=O)N1CCC(CCN3CCC(c4c[nH]c5ccccc45)CC3)CC1)O2 | 7% |
| COc1cc2nc(NCCCO)nc(Nc3ccc(Oc4ccccc4)cc3)c2cc1OC | 6.09% |
| O=C(Nc1cccc(-c2cccc(-c3nc4cc(C(F)(F)F)ccc4[nH]3)c2)c1)c1ccncc1 | 7.47% |
| COc1ccc2nccc(N(C)CC3(O)CCC(NCc4cc5c(cn4)OCCO5)CC3)c2n1 (configuration not stated) | 1.7% |
| CCN1CCC(NCc2ccc(-c3ccc(Cl)cc3)cc2)CC1 | 11% |
| c1cncc(CCNCc2ccc(-c3cccc(-c4nc5ccccc5[nH]4)c3)cc2)c1 | 0.67% |
| CC(CN(C)C)C(=O)Nc1cccc(-c2ccc(-c3nc4cc(C(F)(F)F)ccc4[nH]3)cc2)c1 (configuration not stated) | 9.17% |
| Cc1cc(OCc2ccccc2)c(OCc2ccccc2)cc1C(O)CN(C)Cc1ccccc1 (configuration not stated) | 1.08% |
| COc1ccccc1N1CCN(C(C(=O)NCc2ccc(C)cc2)c2ccc(C)cc2)CC1 (configuration not stated) | -0.64% |
| CN(C)CCCN(C)c1cccc2c1nc(-c1cccnc1)n2CCNCc1ccccc1 | 7.52% |
| CCOc1cc(C(=O)NC2CC(C)(C)N(C)C(C)(C)C2)ccc1-c1nc2cc(Cl)c(Cl)cc2[nH]1 | 12.6% |

| Compound | inhibition |
| --- | --- |
| CC(CN(C)C)C(=O)Nc1cccc(-c2ccc(-c3nc4ccccc4[nH]3)cc2)c1 (configuration not stated) | 9.79% |
| FC(F)(F)c1ccc2nccc(NCc3ccccc3)c2c1 | 5.96% |
| CCN(CC)C(=O)C1CCN(C(C(=O)N2CCN(CC(=O)N3CCCC3)CC2)c2cc3ccccc3o2)CC1 (configuration not stated) | 0.62% |
| O=C(NC1CC1)c1ccc(N2CCC(Cc3ccccc3)CC2)c([N+](=O)[O-])c1 | 0.86% |
| CCCOc1ccc(-c2nonc2NC(=O)c2cccc(OC)c2)cc1OCCC | 10.9% |
| FC(F)(F)c1cccc(Nc2nc(-n3ccnc3)nc(-n3ccnc3)n2)c1 | 0.62% |
| COc1ccc2nccc(N3CCC(SCCNCc4ccc5c(n4)NC(=O)CS5)C3)c2n1 (configuration not stated) | -0.72% |
| CCN(CCCN1CCCCC1)c1cc(C)nc(Nc2cc(Cl)ccc2C)n1 | 1.77% |
| CCc1cc(NC2CCN(C)CC2)nc(Nc2cccc(OC)c2)n1 | 10% |
| Cc1nnc2c(N(C(=O)NCCc3ccccc3)C(=O)NCCc3ccccc3)cc3cc(Cl)ccc3n12 | 10.1% |
| CN1CCC(NCc2cccc(-c3ccc(S(=O)(=O)NCCc4ccccn4)c(F)c3)c2)CC1 | 0.03% |
| CC(Cc1ccc(NC(=O)c2ccc(NCCc3ccccc3)cc2)cc1)NCCc1cccc(Cl)c1 (configuration not stated) | -0.81% |
| NCC1CCCN1Cc1ccc(-c2cccc(-c3nc4cc(C(F)(F)F)ccc4[nH]3)c2)cc1 (configuration not stated) | 1.99% |
| CCOc1ccc(-c2nonc2NC(=O)c2cccs2)cc1OCC | 1.17% |
| OC(CNCCc1ccccc1)Cn1c2ccc(Cl)cc2c2cc(Cl)ccc21 (configuration not stated) | -1.78% |
| CCn1cnc2c(Nc3cccc([N+](=O)[O-])c3)nc(N3CCC(N4CCCCC4)CC3)nc21 | 3.03% |
| CCNc1nc(OCC(F)(F)F)nc(N(c2ccccc2)c2ccccc2)n1 | 1.48% |
| N#Cc1cccc(Nc2ncc3c(-c4cccc(NC(=O)Cc5cccc(Cl)c5)c4)c[nH]c3n2)c1 | 2.53% |
| COc1cc(Nc2ccnc3cc(-c4ccncc4)ccc23)cc(OC)c1OC | 20.7% |

From ChEMBL document CHEMBL3433997, “St. Jude Leishmania screening dataset” (2016)
